Here are results for six molecules from PubChem BioAssay.

Values joined by “and” are separate entries in the source; they are usually repeats but may differ in a detail not shown here. Identical values can stand only once. Active and inactive are the calls of the source.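 The calls were made as follows, unless noted: active = thallium flux through the channel raised or lowered by more than 3 SD from vehicle-only wells, actives on both sides; inactive = the rest.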

Experiment [1] can be described thus: P. berghei load reduction in hepatocytes – cell-based, HepG2, luciferase luminescence, HepG2 viability, primary screen (AID 624349; in the data active = parasite load remaining mostly below about 12%, no sharp cut-off; inactive = mostly above about 10%;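 also: 100% = mean of DMSO negative control wells on the same plate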). The note with it: P. berghei liver stage in HepG2, luciferase luminescence, concentration not given here; parasite load remaining: stronger effect = lower value; viability: measured here: HepG2 viability without parasites.
Experiment [2] can be described thus: signal quenchers or enhancers, Cy5 substrate/SSB – biochemical, NIH Clinical Collection, E. coli SSB, artefact control for HCV NS3 helicase inhibitor project (AID 743268; call rule not given here). The following applies: Cy5-oligo bound E. coli SSB, fluorescence interference.
In experiment [3] the test system is Hepatitis C virus NS3 helicase. Nature of the experiment: blockers of NS3h binding to DNA – biochemical, fluorescence polarization, NIH Clinical Collection, primary screen (AID 743270; call rule not given here). The following applies: NS3 helicase binding to Cy5-dT15 DNA, stronger effect = higher value, concentration not given here. (In general: Fluorescence polarisation rises when a labelled molecule tumbles more slowly, as on binding a larger partner.)

Experiment [4] deals with Single-stranded DNA-binding protein (Escherichia coli (strain K12)) (UniProt P0AGE0). Kind of experiment: SSB-ssDNA binding inhibitors – biochemical, fluorescence polarization, NIH Clinical Collection, counter-screen for HCV NS3 helicase inhibitor project (AID 743271; in the data active = inhibition above about 28%). The following applies: E. coli SSB-DNA binding, stronger effect = higher value, concentration not given here.
The nature of experiment [5]: compounds distorting NS3 helicase fluorescence signal – biochemical, NIH Clinical Collection, artefact control for HCV NS3 helicase inhibitor project (AID 743272; call rule not given here;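 also: HCV NS3 helicase with a Cy5 labelled single stranded DNA probe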). The following applies: fluorescence interference counterscreen, HCV NS3 helicase assay; stronger effect = lower value.
Experiment [6] concerns the target 6-phosphogluconate dehydrogenase, decarboxylating (Homo sapiens) (UniProt P52209). Kind of experiment: inhibition of human phosphogluconate dehydrogenase – biochemical, recombinant enzyme, NADPH absorbance, primary screen (AID 1159550;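 active = at least 20% inhibition of 6-phosphogluconate dehydrogenase activity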). The note with it: recombinant 6PGD, NADPH absorbance 341 nm; at 10 µM; stronger effect = higher value.
The nature of experiment [7]: modulation of C. elegans fzo-1 (AID 1259413; call rule not given here;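 also: fzo-1 mutant C. elegans worms in liquid wells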). The note with it: C. elegans fzo-1 modulator screen, mean read-out; stronger effect = higher value.
Experiment [8] can be described thus: EMT-state selective cytotoxicity in co-culture – imaging, PC-3E GFP, TEM4-18 mCherry, primary screen (AID 1345086;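 active = compounds killing one labelled cell type while sparing the other, by normalised counts and ratio limits, not self-fluorescent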;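 as to all read-outs here: cells exposed to compound for 72 h before imaging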;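 as to red/green cell ratio (normalised): normalised mesenchymal count divided by normalised epithelial count so high means epithelial killing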). The note with it: PC-3E GFP / TEM4-18 mCherry co-culture, imaging cell counts, at 1 µM; for red/green cell ratio (normalised): actives lie on both sides, counts scaled to control wells, 1 = unselective.
A short description of experiment [9]: viability loss with induced miR-34 in A549 – imaging, A549 dox-inducible miR-34, nuclei and caspase counts, primary screen (AID 1347080;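 active = compounds whose cell count with miR-34 switched on is under 0.7 times the count with it off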). The following applies: A549 miR-34 inducible, Hoechst nuclei count, 48 h.
A short description of experiment [10]: galactose survival enhancers in mitochondrial complex I cybrids – cell-based, galactose medium, ATP luminescence, primary screen (AID 1645843;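 active = z-score of at least 1.8 in each of two replicates, scored against plate mean and spread of sample wells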;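 also: positive z means more ATP and so rescue of galactose-driven cybrid death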). The note with it: complex I mutant cybrid cells, 72 h, stronger effect = higher value.
The next experiment has as its system F380Y. Kind of experiment: BK channel mutant inhibitors and activators – cell-based, U2OS BacMam, thallium flux, beta subunits, selectivity assay, profiling panel (AID 1259406).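 Also: initial slope of Thallos dye fluorescence rise after thallium is added; log ratio against the mean of 0.3% DMSO vehicle wells on the same plate.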 The following applies: U2OS BacMam BK variants, at 30 µM.
The subject of a further experiment is F380Y/beta2Delta. Described as above. The note with it: U2OS BacMam BK variants, at 30 µM.
The target of experiment [11] is Calcium-activated potassium channel subunit alpha-1 (Homo sapiens) + Leucine-rich repeat-containing protein 26 (Homo sapiens) (UniProt Q12791+Q2I0M4). The description is as above. The note with it: U2OS BacMam BK variants, F380Y/Slo1WT/gamma1, at 30 µM.
Another experiment has as its system R275C. Described as above. The note with it: U2OS BacMam BK variants, at 30 µM.
The next experiment concerns R275C/beta1. Described as above. The following applies: U2OS BacMam BK variants, at 30 µM.
In another experiment the test system is R275C/beta2Delta. The description is as above. The following applies: U2OS BacMam BK variants, at 30 µM.
Experiment [12] can be described thus: MELAS cybrid and Rieske KO viability enhancers – cell-based, MELAS cybrids, Rieske KO mouse fibroblasts, CellTiter-Glo, primary screen (AID 1508586;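 active = mean z-score across replicates of 1.96 or higher in either the MELAS or the Rieske mutant cell line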;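 also: z relative to plate mean and SD of compound and empty wells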). The note with it: low glucose.
In experiment [13] the target is Mitogen-activated protein kinase 7 (Homo sapiens) (UniProt Q13164). Nature of the experiment: Gal4-ERK5 driven luciferase induction – cell-based, HTS, primary screen (AID 1508626;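 active = luciferase signal above three times the same-plate solvent-only control wells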;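 also: luciferase driven by Gal4-ERK5 fusion binding five Gal4 sites before minimal TATA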). The following applies: HeLa Gal4-ERK5 transactivation, 18 h, at 5 µM, stronger effect = higher value.
Experiment [14] has as its target NAD(+) hydrolase SARM1 (Homo sapiens) (UniProt Q6SZW1). Kind of experiment: blocking NAD cleavage by SARM1 SAM-TIR – cell lysate, NAD-Glo luminescence (AID 1508614;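 active = compound whose remaining NAD level is above about 45 nM, limit read from the data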;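 also: higher remaining NAD means stronger inhibition of SARM1 NADase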). The following applies: SAM-TIR HEK293T lysate NADase, at 1 µM, stronger effect = higher value.
Where [15] appears, read: measured here: epithelial PC-3E GFP cell survival.
Where [16] appears, read: measured here: mesenchymal TEM4-18 mCherry cell survival.
Setting [17] is: stronger effect = lower value, cell number ratio, induced over uninduced.
Where [18] appears, read: measured here: relative caspase fold change +Dox/-Dox.
Setting [19] is: measured here: total cells with miR-34 induction, stronger effect = lower value.
Setting [20] is: measured here: total cells without miR-34 induction.
Where [21] appears, read: MELAS cybrid survival, CellTiter-Glo 48 h, stronger effect = higher value.
Setting [22] is: Rieske KO mouse fibroblast survival, CellTiter-Glo 72 h.

Chain of 6-phosphogluconate dehydrogenase, decarboxylating (Homo sapiens) (P52209 whole entry, looked up): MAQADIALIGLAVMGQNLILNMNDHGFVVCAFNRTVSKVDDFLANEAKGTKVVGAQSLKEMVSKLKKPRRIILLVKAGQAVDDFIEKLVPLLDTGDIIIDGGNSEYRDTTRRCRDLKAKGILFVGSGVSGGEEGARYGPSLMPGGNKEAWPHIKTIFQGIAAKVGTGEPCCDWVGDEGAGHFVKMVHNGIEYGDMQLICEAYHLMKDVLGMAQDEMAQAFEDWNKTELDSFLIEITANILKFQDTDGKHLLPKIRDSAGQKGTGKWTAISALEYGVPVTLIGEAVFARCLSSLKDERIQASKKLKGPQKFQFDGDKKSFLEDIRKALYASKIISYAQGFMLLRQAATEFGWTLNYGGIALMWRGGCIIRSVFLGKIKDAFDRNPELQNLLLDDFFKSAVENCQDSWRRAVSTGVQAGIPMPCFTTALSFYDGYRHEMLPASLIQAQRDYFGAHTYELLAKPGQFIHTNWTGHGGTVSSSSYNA
Chain of Calcium-activated potassium channel subunit alpha-1 (Homo sapiens) + Leucine-rich repeat-containing protein 26 (Homo sapiens) (Q2I0M4 whole entry, looked up, one chain of several): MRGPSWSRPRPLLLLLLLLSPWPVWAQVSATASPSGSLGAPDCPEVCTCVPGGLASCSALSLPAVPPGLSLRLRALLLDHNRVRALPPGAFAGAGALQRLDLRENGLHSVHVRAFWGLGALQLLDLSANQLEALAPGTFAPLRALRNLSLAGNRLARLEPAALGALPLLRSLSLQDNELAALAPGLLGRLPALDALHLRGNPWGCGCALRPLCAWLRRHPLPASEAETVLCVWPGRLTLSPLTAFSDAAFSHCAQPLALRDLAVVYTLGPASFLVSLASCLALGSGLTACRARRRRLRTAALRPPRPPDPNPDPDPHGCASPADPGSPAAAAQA
Chain of Mitogen-activated protein kinase 7 (Homo sapiens) (Q13164 whole entry, looked up, the tested form may be a part): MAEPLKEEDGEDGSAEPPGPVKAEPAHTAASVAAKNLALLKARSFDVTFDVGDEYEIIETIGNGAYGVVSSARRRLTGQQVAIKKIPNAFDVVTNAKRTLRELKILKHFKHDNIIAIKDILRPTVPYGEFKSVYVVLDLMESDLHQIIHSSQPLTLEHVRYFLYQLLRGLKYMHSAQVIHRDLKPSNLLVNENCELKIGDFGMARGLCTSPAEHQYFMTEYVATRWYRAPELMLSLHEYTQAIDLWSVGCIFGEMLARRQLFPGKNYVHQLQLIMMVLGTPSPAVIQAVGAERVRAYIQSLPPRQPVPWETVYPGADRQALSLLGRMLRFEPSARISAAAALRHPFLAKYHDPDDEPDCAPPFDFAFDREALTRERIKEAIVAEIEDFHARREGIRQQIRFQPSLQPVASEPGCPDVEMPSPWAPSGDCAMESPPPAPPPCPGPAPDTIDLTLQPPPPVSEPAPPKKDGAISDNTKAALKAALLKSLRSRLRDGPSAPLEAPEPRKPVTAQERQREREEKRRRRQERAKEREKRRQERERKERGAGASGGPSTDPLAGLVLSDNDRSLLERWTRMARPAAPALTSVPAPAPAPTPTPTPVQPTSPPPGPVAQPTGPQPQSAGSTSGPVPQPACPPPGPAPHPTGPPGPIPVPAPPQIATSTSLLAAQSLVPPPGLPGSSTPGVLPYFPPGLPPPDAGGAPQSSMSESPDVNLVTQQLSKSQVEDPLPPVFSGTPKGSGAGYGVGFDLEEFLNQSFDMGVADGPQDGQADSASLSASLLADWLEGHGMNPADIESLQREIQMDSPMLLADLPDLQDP
Chain of NAD(+) hydrolase SARM1 (Homo sapiens) (Q6SZW1 whole entry, looked up): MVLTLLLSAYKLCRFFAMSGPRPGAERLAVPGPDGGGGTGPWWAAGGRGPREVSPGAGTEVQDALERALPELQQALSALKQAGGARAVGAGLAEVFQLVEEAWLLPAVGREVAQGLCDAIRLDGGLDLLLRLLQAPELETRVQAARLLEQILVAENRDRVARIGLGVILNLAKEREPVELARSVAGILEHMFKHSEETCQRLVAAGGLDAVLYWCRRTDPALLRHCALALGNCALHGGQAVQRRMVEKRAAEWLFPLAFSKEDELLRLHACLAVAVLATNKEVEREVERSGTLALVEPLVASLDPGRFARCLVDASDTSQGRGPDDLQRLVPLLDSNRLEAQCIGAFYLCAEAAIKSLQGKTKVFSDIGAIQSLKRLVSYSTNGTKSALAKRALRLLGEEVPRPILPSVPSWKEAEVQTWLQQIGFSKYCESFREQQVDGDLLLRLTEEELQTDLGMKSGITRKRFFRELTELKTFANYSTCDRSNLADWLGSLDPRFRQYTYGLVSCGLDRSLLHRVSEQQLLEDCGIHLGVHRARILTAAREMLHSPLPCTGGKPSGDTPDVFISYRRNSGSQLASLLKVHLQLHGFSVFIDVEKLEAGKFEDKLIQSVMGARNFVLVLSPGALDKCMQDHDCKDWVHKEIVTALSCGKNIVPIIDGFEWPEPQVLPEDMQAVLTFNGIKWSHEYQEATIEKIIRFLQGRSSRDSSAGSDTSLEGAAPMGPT

With `O=[N+]([O-])c1cccc2cn[nH]c12`, in experiment [1], the parasite load remaining is 55.2% (inactive). Further, the viability in experiment [1] was 68.7%. Moreover, the values for the fluorescence ratio in [2] and in experiment [5] were 0.99 (inactive) and 0.97 (inactive), respectively. The results for the inhibition in experiment [3], in [4] and in experiment [6] were 1.53% (inactive), -2.76% (inactive) and -14.4% (inactive), respectively. The mean signal in experiment [7] was 242 (inactive). The red/green cell ratio (normalised) in experiment [8] was 0.79 (inactive). Further, the normalised cell number was found to be 1.44 in experiment [8] (setting [15]) and 1.13 in experiment [8] (setting [16]). Further, the fold change is 1.03 (inactive) and 0.867 (inactive) and 0.91 (inactive) in [9] (setting [17]); 0.865 and 1.54 and 0.678 in [9] (setting [18]). The cell count is 10200 and 8750 and 8260 in [9] (setting [19]); 9850 and 10100 and 9080 in experiment [9] (setting [20]). For the same molecule, the z-score in [10] is 0.295 (inactive) and 0.3 (inactive) and -0.14 (inactive). Also, the log fold change Tl+ flux was 0.0311 (inactive) in the experiment with F380Y; -0.000818 (inactive) with F380Y/beta2Delta; 0.0381 (inactive) in experiment [11]; -0.025 (inactive) with R275C; -0.0288 (inactive) in the experiment with R275C/beta1; 0.0285 (inactive) in the experiment with R275C/beta2Delta.
Consider `COc1ccc(-c2cc(=O)c3c(OC)c(OC)c(OC)c(OC)c3o2)cc1OC`, for which the parasite load remaining in experiment [1] is 46.2% (inactive). The viability in experiment [1] stood at 66.9%. In addition, the fluorescence ratio in [2] was 1.01 (inactive); in [5], 0.96 (inactive). The inhibition is -1.19% (inactive) in [3], -2.41% (inactive) in experiment [4] and 2.3% (inactive) in experiment [6]. In [7], the mean signal was 277 (inactive). Moreover, in experiment [8], the red/green cell ratio (normalised) is 1.15 (inactive). The values for the normalised cell number in experiment [8] (setting [15]) and in experiment [8] (setting [16]) were 0.98 and 1.13, respectively. The fold change in [9] (setting [17]) is 0.981 (inactive) and 0.97 (inactive); in experiment [9] (setting [18]), 1.14 and 0.279. The cell count in experiment [9] (setting [19]) was 9210 and 7680; in experiment [9] (setting [20]) it was 9390 and 7920. Further, the figures for the z-score in [12] (setting [21]), in experiment [12] (setting [22]) and in [10] were -0.237, 2.19 and 0.845 (inactive), respectively. The luciferase signal in experiment [13] is 48 AU (inactive). Further, the log fold change Tl+ flux in the experiment on F380Y is 0.00321 (inactive); in the experiment with F380Y/beta2Delta it was 0.0292 (inactive); in experiment [11], -0.341 (active); in the experiment on R275C, -0.784 (active); in the experiment on R275C/beta1, -0.176 (active); in the experiment with R275C/beta2Delta, -0.278 (active).
With `Nc1nc2[nH]c(=O)c(=O)[nH]c2c(=O)[nH]1`, the inhibition in experiment [6] is 13.8% (inactive).
For the molecule `C[C@H]1COc2c(N3CCN(C)CC3)c(F)cc3c(=O)c(C(=O)O)cn1c23`, the figures for the fluorescence ratio in experiment [2] and in experiment [5] were 1.03 (inactive) and 1 (inactive), respectively. The results for the inhibition in experiment [3], in experiment [4] and in experiment [6] were -3.56% (inactive), -3.95% (inactive) and 0.836% (inactive), respectively. For the same molecule, the mean signal in [7] is 274 (inactive). In addition, the red/green cell ratio (normalised) in experiment [8] is 1.01 (inactive). Moreover, the results for the normalised cell number in experiment [8] (setting [15]) and in [8] (setting [16]) were 1.12 and 1.13, respectively. Also, the fold change is 0.893 (inactive) and 0.857 (inactive) in [9] (setting [17]); 6.58 and 0.734 in experiment [9] (setting [18]). Besides, the cell count in experiment [9] (setting [19]) was 11000 and 8630; in [9] (setting [20]) it was 12300 and 10100. The z-score was -0.0762 (inactive) in experiment [12] (setting [21]), -0.528 in experiment [12] (setting [22]) and -0.45 (inactive) in experiment [10]. In addition, in experiment [14], the remaining NAD is 10 nM (inactive). Also, the luciferase signal in [13] is 296 AU (inactive). Moreover, the log fold change Tl+ flux was -0.012 (inactive) in the experiment with F380Y; 0.0117 (inactive) in the experiment with F380Y/beta2Delta; 0.00221 (inactive) in experiment [11]; -0.0297 (inactive) in the experiment with R275C; 0.0187 (inactive) in the experiment on R275C/beta1; -0.00628 (inactive) in the experiment with R275C/beta2Delta.
As for `Oc1cc(O)c2c(c1)O[C@H](c1cc(O)c(O)c(O)c1)[C@H](O)[C@H]2c1c(O)cc(O)c2c1O[C@H](c1cc(O)c(O)c(O)c1)[C@H](O)[C@H]2c1c(O)cc(O)c2c1O[C@H](c1cc(O)c(O)c(O)c1)[C@H](O)C2`, the inhibition in [6] is 11.5% (inactive).
With `COc1c(C(=O)O)ccc2c1CCC(C)(C)O2`, in experiment [6], the inhibition was 17.1% (inactive).

By viability is commonly meant a per cent measure of how many cells are alive, often set against a control. Broadly, the inhibition is the drop in the measured response relative to a control, in per cent.
